Activity calls are given as the source filed them. How the calls were made is not given here.
Assay: inhibition of Brca1/Bard1 split-luciferase complementation, confirmation, counter-screen for Mdm2/MdmX interaction inhibitor project, luminescence, single concentration (AID 504668)
Settings: Brca1/Bard1 bimolecular luciferase complementation counterscreen, at 8 µM, active compounds read high

Row | SMILES | inhibition
1 | CCOc1ccc(-c2nnc(SCC(=O)Nc3ccc4c(c3)c3ccccc3n4CC)n2N)cc1 | 23.1% (active)
2 | CC1(C)Cc2ccccc2C2=NNC(=O)C2=N1 | 29.2% (active)
3 | O=C(Nc1ccc(F)c(Cl)c1)Nc1csc2ccccc12 | 35% (active)
4 | O=C(Nc1nc(-c2ccccn2)cs1)c1ccc(Cl)s1 | 24.4% (active)
5 | Cc1ccc(NC(=O)c2ccccc2NS(=O)(=O)c2ccc(F)cc2)cc1S(=O)(=O)N1CCCCC1 | 28.2% (active)
6 | Cc1cc(C(=O)CCl)c(C)n1CCc1ccc(F)cc1 | 34.4% (active)
7 | Cc1cccc(/C=N/NC(=O)Cc2ccc(Cl)cc2)c1O | 29.9% (active)
8 | CC(C)Cc1nc(Nc2ccc(S(=O)(=O)N3CCCC3)cc2)c2nnn(Cc3ccccc3)c2n1 | 24.1% (active)
9 | CC1=NNC(=O)/C1=C\c1cn(-c2ccccc2)nc1-c1cccs1 | 25.7% (active)
10 | O=C(Nc1ccccc1)c1ccccc1NS(=O)(=O)c1ccc(Cl)s1 | 27.7% (active)
11 | C=CCC(Nc1ccccc1)C12C=CC(O1)C(C(=O)OC)=C2C(=O)OC (centres undefined) | 31.4% (active)
12 | CCCCCCCCCn1ccc(=N)cc1 | 23.6% (active)
13 | CCN(CC)CCNc1cc(C)nc2c1C(=O)C(=O)C=C2N1CCCCC1 | 28.9% (active)
14 | COc1ccc(C(=O)O/N=C(\N)Cc2ccc(Cl)c(Cl)c2)cc1OC | 26.9% (active)
15 | CCCCC(=O)NC(c1ccc(N(C)C)cc1)c1ccc2cccnc2c1O (centres undefined) | 23.7% (active)
16 | O=C(Nc1nc(-c2ccccc2)cs1)c1ccccc1NS(=O)(=O)c1ccc(F)cc1 | 25.5% (active)
17 | O=C(Nc1ccc(-c2nc3ccc(NC(=O)c4cccs4)cc3[nH]2)cc1)c1cccs1 | 33.7% (active)
18 | COc1ccc(Nc2ccnc3ccccc23)cc1 | 33.7% (active)
19 | CC(Oc1ccc(Br)cc1)C(=O)Nc1nc(-c2ccccn2)cs1 (centres undefined) | 35.4% (active)
20 | O=C(Nc1ccc(Cl)cc1)Nc1ccc(Cl)c(Cl)c1 | 26.8% (active)
21 | CN(C)CCCNC(=S)NCC(c1ccc(Cl)cc1Cl)c1c[nH]c2ccccc12 (centres undefined) | 29.2% (active)
22 | O=C(NCCCO)c1c(O)c2cccc3c2n(c1=O)CCC3 | 24.6% (active)
23 | C/C(N=Nc1nc2ccccc2s1)=N\Nc1ccccc1O | 26.2% (active)
24 | O=C(COc1ccc([N+](=O)[O-])cc1)Nc1nc(-c2ccccn2)cs1 | 35.6% (active)

Reference: PubChem BioAssay
